# Results published in PubChem BioAssay (NCATS).
# Active and inactive are the calls of the source. Calls come from the whole dose curve; as a rule, active = well fitted curve in the direction sought with a large enough effect; inconclusive = small, poorly fitted or top-dose-only effect, or another doubt; inactive = no such curve, though single readings can be large or run the other way.
# Assay: Cellular Toxicity (caspase-3) MRC-5 (AID 659);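 for caspase-3 activation: 0% = DMSO basal and 100% = 10 µM staurosporine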
# Conditions: MRC-5 cells, luminescence; Potency: caspase-3 activation; series mostly up to 91.7 µM; caspase-3 activation: at the top concentration
# From the text: NIH Chemical Genomics Center [NCGC]
# NIH Molecular Libraries Screening Centers Network [MLSCN]
# National Institutes of Environmental Health Sciences [NIEHS]
# National Toxicology Program [NTP]
# We have developed a 1536-well cell-based assay for quantitative high throughput screening (qHTS) against a number of cell lines to determine in vitro caspase 3/7 activity of small molecules. This particular assay uses the MRC-5 cell line which is derived from human normal lung fibroblasts.
# NCGC Assay Protocol Summary:
# The Caspase-Glo 3/7 assay (Promega) is a homogeneous method to measure caspase-3 and caspase-7 activities in cultured cells. The quantitation of caspase 3/7 activity is based on the cleavage of a peptide-aminoluciferin substrate. After caspase cleaves the substrate the free aminoluciferin is liberated and serves as the substrate of luciferase, which generates the light. The luminescent signal is proportional to amount of caspase 3/7 activity present.
# Using the Caspase-Glo 3/7 assay, the amount of caspase 3/7 activity was measured in the MRC-5 line with complete culture medium following compound treatment for 16 hours. The assay was performed in opaque white 1536-well plates. In the screen, tamoxifen and staurosporine were used as positive controls. Library compounds were measured for their ability to cause the activation of caspase 3/7 in the cell line, as reflected by an increase in luminescence signal, in a concentration-dependent manner. Data were normalized to the controls for basal activity (DMSO only) and 100% stimulation (10 uM staurosporine). AC50 values were determined from concentration-response data modeled with the standard Hill equation.
# qHTS protocol for caspase 3/7 assay in MRC-5 cells
# [Step] [Parameter] [Value] [Description]
# 1. Reagent; 5 uL; 1500 MRC-5 cells/well
# 2. Time; 5 hr; 37 °C incubation
# 4. Controls; 23 nL; Tamoxifen 0.23 uM to 100 uM & staurosporine 1.4 pM to 100 uM
# 5. Time; 16 hr; 37 °C incubation
# 6. Reagent; 5 uL; Caspase-Glo 3/7 reagent
# 7. Time; 1 hr; Room Temperature
# 8. Detection; Luminescence; Viewlux plate reader
# Keywords: caspase 3/7, apoptosis, MRC-5 cell line, luminescence, NTPHTS, NTPHTS_NCGC, NIEHS, EPA, DSSTox, MLSMR, MLSCN, NIH Roadmap, qHTS, NCGC
# Potency is the fitted concentration of half-maximal effect.
SMILES,Potency,caspase-3 activation
CN(C)c1ccc(C(=C2C=CC(=[N+](C)C)C=C2)c2ccc(N(C)C)cc2)cc1,6.31 µM (active),–
Cc1ccnc2c1NC(=O)c1cccnc1N2C1CC1,–,1.16% (inactive)
O=C(N[C@H](CO)[C@H](O)c1ccc([N+](=O)[O-])cc1)C(Cl)Cl,–,0.68% (inactive)
O=C(O)c1cc(=O)[nH]c(=O)[nH]1,–,0.241% (inactive)
Cc1noc(NS(=O)(=O)c2ccc(N)cc2)c1C,–,1.71% (inactive)
CC(=O)Oc1ccccc1C(=O)Nc1ncc([N+](=O)[O-])s1,–,-7.5% (inactive)
CCc1cc(C(N)=S)ccn1,–,1.05% (inactive)
Cc1ncc([N+](=O)[O-])n1CCO,–,-0.157% (inactive)
C[C@]12C=CC(=O)C=C1CC[C@@H]1[C@@H]2C(=O)C[C@@]2(C)[C@H]1CC[C@]2(O)C(=O)CO,–,-0.571% (inactive)
COc1ccc2cc3[n+](cc2c1OC)CCc1cc2c(cc1-3)OCO2,–,-0.649% (inactive)
N=C(N)c1ccc(OCCCCCOc2ccc(C(=N)N)cc2)cc1,–,12.3% (inactive)
CC(=O)[C@H]1CC[C@H]2[C@@H]3CCC4=CC(=O)CC[C@]4(C)[C@H]3CC[C@]12C,inactive,–
NC(N)=NC(N)=NCCc1ccccc1,–,-0.0595% (inactive)
CC1=NN(c2ccccc2)C(=O)C1,–,0.495% (inactive)
CC[C@H](C)C(=O)O[C@H]1C[C@@H](C)C=C2C=C[C@H](C)[C@H](CC[C@@H]3C[C@@H](O)CC(=O)O3)[C@H]21,–,11.9% (inactive)
Cc1nnc(NS(=O)(=O)c2ccc(N)cc2)s1,–,-0.478% (inactive)
NNC(=O)c1ccncc1,–,-0.997% (inactive)
Cc1cc(NS(=O)(=O)c2ccc(N)cc2)no1,–,0.538% (inactive)
